This is an account of results in PubChem BioAssay AID1851 (National Center for Advancing Translational Sciences (NCATS), 2009).

The campaign covered roughly 16,000 compounds. About 2,600 (16%) were called active. About 20% were inconclusive and are not listed. These entries were drawn from the full list. Values without a mark were called inactive. Calls follow the shape of the dose curve; as a rule, active = well fitted curve in the direction sought with a large enough effect; inconclusive = small, poorly fitted or top-dose-only effect, or effect the other way; inactive = no such curve, though single readings can be large or run the other way.
% is scaled to controls: 0 for no effect and ±100 for the full control effect.

This assay deals with Cytochrome P450 2D6 (Homo sapiens) (UniProt P10635). Briefly: Cytochrome panel assay with activity outcomes. To be noted: recombinant CYP, pro-luciferin dealkylation, luminescence, p450-cyp2d6; series mostly up to 57.1 µM.
Chain of Cytochrome P450 2D6 (Homo sapiens) (P10635 whole entry, looked up): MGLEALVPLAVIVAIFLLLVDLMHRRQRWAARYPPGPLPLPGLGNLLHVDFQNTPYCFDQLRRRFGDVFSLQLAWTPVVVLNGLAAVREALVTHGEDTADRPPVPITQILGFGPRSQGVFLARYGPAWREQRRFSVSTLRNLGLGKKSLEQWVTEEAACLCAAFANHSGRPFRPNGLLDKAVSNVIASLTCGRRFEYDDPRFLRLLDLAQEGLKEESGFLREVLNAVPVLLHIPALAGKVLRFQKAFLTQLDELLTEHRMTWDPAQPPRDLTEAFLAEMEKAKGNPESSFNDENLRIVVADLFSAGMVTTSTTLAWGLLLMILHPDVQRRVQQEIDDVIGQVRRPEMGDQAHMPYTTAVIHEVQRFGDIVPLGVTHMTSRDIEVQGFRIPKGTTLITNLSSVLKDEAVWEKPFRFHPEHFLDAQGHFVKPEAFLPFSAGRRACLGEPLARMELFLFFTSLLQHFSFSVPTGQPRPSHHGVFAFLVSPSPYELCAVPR
In the case of `CN(C)CCCN1c2ccccc2C(C)(C)c2ccccc21`, the AC50 was 3.98 µM (active).

Consider `N#CCCn1c(=O)c(-c2cccc(C#N)c2)nc2cnc(Oc3cccc(Cl)c3)nc21`, for which the AC50 entry was “inactive”.

Consider `CSc1ccc2c(c1)N(CCCN(C)C)c1ccccc1S2`, for which the AC50 is 0.501 µM (active).

For `Brc1ccc([C@H]2CN3CCSC3=N2)cc1`, the AC50 entry was “inactive”.

On to `CCOC(=O)C1CCN(C(=O)c2ccccc2NC(C)=O)CC1`, for which the AC50 result is “inactive”.

With `COc1ccc([C@H]2Sc3ccccc3N(CCN(C)C)C(=O)[C@H]2OC(C)=O)cc1`, the AC50 entry is “inactive”.

As for `Cc1ccccc1-c1nc(NC2CCNCC2)c2ccccc2n1`, the AC50 entry was “inactive”.

As for `CCNc1ncc2nc(-c3ccc(OC)cc3)c(=O)n(Cc3ccc(F)cc3)c2n1`, the AC50 result was “inactive”.

In the case of `O=C(Nc1cccc(F)c1)N1CC[C@@]2(CCCN(C(=O)c3cnccn3)C2)C1`, the AC50 entry was “inactive”.

Turning to `CC1(C)C(=O)C(c2ccccc2)=C2CN3C(=O)N(CCc4ccccc4)C(=O)C3(Cc3ccccc3)C=C21` (centres undefined), the AC50 result was “inactive”.

Consider `CCOC(=O)C(CC)(CC)C(=O)/C=C/c1ccc(Br)cc1`, for which the AC50 entry was “inactive”.

As for `CC(C)CNc1nc(N)[nH]c(=O)c1NC=O`, the activity, negative = inhibition is -2.42% [at 11.4 µM].

As for `CN(C)c1ncc2nc(-c3cc(F)cc(F)c3)c(=O)n(CCc3ccccc3)c2n1`, the AC50 entry is “inactive”.

With `Cc1noc(C)c1C(=O)N1CCC[C@@]2(CCN(c3ncccn3)C2)C1`, the AC50 entry is “inactive”.

Take `CC(C)N(CCNC(=O)C1CCN(S(=O)(=O)N2CCOCC2)CC1)Cc1ccccc1`: the AC50 entry was “inactive”.

In the case of `COc1ccccc1CNc1ncnc2ccc(-c3ccc4c(c3)OCO4)cc12`, the AC50 is 0.794 µM (active).

For `COc1ccc(CNC(=O)c2csc(Cc3ccc(Cl)cc3)n2)cc1`, the AC50 is 14.1 µM (active).

With `COc1ccc2[nH]cc(CCNc3ncncc3-c3ccccc3CN(C)C)c2c1`, the AC50 is 10 µM (active).

Regarding `COCCNc1cc(-c2c(C)noc2C)ncn1`, the AC50 entry is “inactive”.

As to `CCCC(=O)N1c2ccccc2C(N(C(C)=O)c2ccccc2)CC1C` (centres undefined), the AC50 entry is “inactive”.

For `O=C(c1csnn1)N1CCC2(CCCN(c3ccc(-c4ccccc4)cc3)C2)CC1`, the AC50 entry is “inactive”.

As to `O=C(O)c1cc2cc(Cc3cccnc3)ccc2o1`, the AC50 entry was “inactive”.

With `Cc1ccc(OCCOCCn2ccnc2)c(Br)c1`, the AC50 is 1 µM (active).

As to `Cc1cccn2c(=O)c(C=NCc3ccco3)c(Nc3ccc(SC(F)F)cc3)nc12`, the AC50 entry is “inactive”.

With `CCC(CC)C(=O)c1c[nH]c(C(=O)NCCCN2CCOCC2)c1`, the AC50 entry is “inactive”.

Take `Cc1ccc(CS(=O)(=O)Cc2ccc(C(=O)NCC3CCCO3)o2)cc1` (centres undefined): the AC50 entry was “inactive”.

On to `CN1CCc2cccc3c2[C@@H]1Cc1ccc(O)c(O)c1-3`, for which the AC50 result is “inactive”.

Consider `CCOC(=O)c1oc2ccccc2c1NC(=O)c1ccc2c(c1)OCO2`, for which the AC50 was 3.55 µM (active).

Consider `CCCCCCCCOC1OC(CO)C(O)C(O)C1NC(C)=O` (centres undefined), for which the AC50 entry was “inactive”.
